# According to the supplement of paper PMC8728848:
# Many of the other results were omitted from the sample, so the strongest signals are more common in it than they were.
# How the values were obtained:
# Assay in all cases: glycan array binding signal (z-score within array); higher = stronger binding
# Conditions in all cases: glycan notation: IUPAC condensed, linker removed
# [1] = molecular target: Gal6S(b1-3)GlcNAc6S
# How it was run: (§1)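 Glycan array data came from 3228 arrays in the Consortium for Functional Glycomics database, and only arrays with an available protein sequence were kept. Glycan names were put into IUPAC-condensed notation, and columns mapping to the same glycan were averaged. The binding signal is a within-array Z-score, averaged across arrays of one protein sequence run at different concentrations or buffers and across linkers. A negative Z-score can be read as non-binding.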
# [2] = molecular target: Gal6S(b1-4)GlcNAc6S
# How it was run: as §1
# [3] = molecular target: GalNAc(a1-3)Fuc(a1-2)Gal(b1-4)GlcNAc(b1-3)[GalNAc(a1-3)Fuc(a1-2)Gal(b1-4)GlcNAc(b1-6)]GalNAc
# How it was run: as §1
# [4] = molecular target: GalNAc(b1-3)Gal(a1-4)Gal(b1-4)GlcNAc
# How it was run: as §1
# [5] = molecular target: GalNAc(b1-4)Gal(b1-4)Glc
# How it was run: as §1
# [6] = molecular target: GalNAc(b1-4)GlcNAc(b1-3)GalNAc(b1-4)GlcNAc
# How it was run: as §1
# [7] = molecular target: GalNAc(b1-4)GlcNAc6S
# How it was run: as §1
# [8] = molecular target: GalNAc6S(b1-4)GlcNAc
# How it was run: as §1
# [9] = molecular target: GlcA3S(b1-3)Gal(b1-4)GlcNAc(b1-3)Gal(b1-4)Glc
# How it was run: as §1
# [10] = molecular target: GlcNAc(b1-2)[GlcNAc(b1-4)]Man(a1-3)[GlcNAc(b1-4)][GlcNAc(b1-2)Man(a1-6)]Man(b1-4)GlcNAc(b1-4)GlcNAc
# How it was run: as §1
# [11] = molecular target: GlcNAc(b1-3)Gal(b1-4)GlcNAc(b1-3)Gal(b1-4)GlcNAc(b1-2)[GlcNAc(b1-3)Gal(b1-4)GlcNAc(b1-3)Gal(b1-4)GlcNAc(b1-6)]Man(a1-6)[GlcNAc(b1-3)Gal(b1-4)GlcNAc(b1-3)Gal(b1-4)GlcNAc(b1-2)Man(a1-3)]Man(b1-4)GlcNAc(b1-4)[Fuc(a1-6)]GlcNAc
# How it was run: as §1
# [12] = molecular target: GlcNAc(b1-3)Gal(b1-4)GlcNAc(b1-3)Gal(b1-4)GlcNAc(b1-3)Gal(b1-4)GlcNAc(b1-2)[GlcNAc(b1-3)Gal(b1-4)GlcNAc(b1-3)Gal(b1-4)GlcNAc(b1-3)Gal(b1-4)GlcNAc(b1-6)]Man(a1-6)[GlcNAc(b1-3)Gal(b1-4)GlcNAc(b1-3)Gal(b1-4)GlcNAc(b1-3)Gal(b1-4)GlcNAc(b1-2)Man(a1-3)]Man(b1-4)GlcNAc(b1-4)[Fuc(a1-6)]GlcNAc
# How it was run: as §1
# [13] = molecular target: GlcNAc(b1-3)Gal(b1-4)GlcNAc(b1-3)Gal(b1-4)GlcNAc(b1-3)Gal(b1-4)GlcNAc(b1-3)Gal(b1-4)GlcNAc(b1-2)Man(a1-3)[GlcNAc(b1-3)Gal(b1-4)GlcNAc(b1-3)Gal(b1-4)GlcNAc(b1-3)Gal(b1-4)GlcNAc(b1-3)Gal(b1-4)GlcNAc(b1-2)Man(a1-6)]Man(b1-4)GlcNAc(b1-4)[Fuc(a1-6)]GlcNAc
# How it was run: as §1
# [14] = molecular target: GlcNAc(b1-4)GlcNAc(b1-4)GlcNAc
# How it was run: as §1
# [15] = molecular target: Man(a1-6)Man
# How it was run: as §1
# [16] = molecular target: Neu5Ac(a2-3)Gal(b1-3)GalNAc
# How it was run: as §1
# [17] = molecular target: Neu5Ac(a2-3)Gal(b1-3)GlcNAc(b1-3)Gal(b1-3)GlcNAc
# How it was run: as §1
# [18] = molecular target: Neu5Ac(a2-3)Gal(b1-3)[Fuc(a1-4)]GlcNAc
# How it was run: as §1
# [19] = molecular target: Neu5Ac(a2-3)Gal(b1-4)GlcNAc(b1-2)[Neu5Ac(a2-3)Gal(b1-4)GlcNAc(b1-6)]Man(a1-6)[Neu5Ac(a2-3)Gal(b1-4)GlcNAc(b1-2)Man(a1-3)][GlcNAc(b1-4)]Man(b1-4)GlcNAc(b1-4)GlcNAc
# How it was run: as §1
# [20] = molecular target: Neu5Ac(a2-3)Gal(b1-4)[Fuc(a1-3)]GlcNAc(b1-3)Gal
# How it was run: as §1
# [21] = molecular target: Neu5Ac(a2-3)Gal(b1-4)[Fuc(a1-3)]GlcNAc6S
# How it was run: as §1
# [22] = molecular target: Neu5Ac(a2-3)Gal6S(b1-4)[Fuc(a1-3)]GlcNAc
# How it was run: as §1
# [23] = molecular target: Neu5Ac(a2-6)Gal(b1-4)GlcNAc(b1-2)Man(a1-3)[GlcNAc(b1-2)Man(b1-4)GlcNAc(b1-2)Man(a1-6)]Man(b1-4)GlcNAc(b1-4)GlcNAc
# How it was run: as §1
# [24] = molecular target: Neu5Ac(a2-6)Gal(b1-4)GlcNAc(b1-2)Man(a1-3)[Man(a1-6)]Man(b1-4)GlcNAc(b1-4)GlcNAc
# How it was run: as §1
# [25] = molecular target: Neu5Ac(a2-6)Gal(b1-4)GlcNAc(b1-3)Gal(b1-4)[Fuc(a1-3)]GlcNAc(b1-3)Gal(b1-4)[Fuc(a1-3)]GlcNAc
# How it was run: as §1
# [26] = molecular target: Neu5Ac(a2-6)Gal(b1-4)GlcNAc6S
# How it was run: as §1
# [27] = molecular target: Neu5Ac(a2-8)Neu5Ac(a2-3)Gal(b1-4)GlcNAc
# How it was run: as §1
binder,measurement,setting,value
KISKRILTGKK [NK11 (Sus scrofa)],glycan array binding signal (z-score),[1],3.65
same,glycan array binding signal (z-score),[2],2.58
same,glycan array binding signal (z-score),[3],-0.542
same,glycan array binding signal (z-score),[4],0.262
same,glycan array binding signal (z-score),[5],-0.229
same,glycan array binding signal (z-score),[6],-0.419
same,glycan array binding signal (z-score),[7],2.55
same,glycan array binding signal (z-score),[8],0.009
same,glycan array binding signal (z-score),[9],-1.34
same,glycan array binding signal (z-score),[10],-0.207
same,glycan array binding signal (z-score),[11],2.97
same,glycan array binding signal (z-score),[12],2.73
same,glycan array binding signal (z-score),[13],0.231
same,glycan array binding signal (z-score),[14],-0.597
same,glycan array binding signal (z-score),[15],-0.205
same,glycan array binding signal (z-score),[16],0.104
same,glycan array binding signal (z-score),[17],-0.342
same,glycan array binding signal (z-score),[18],-0.073
same,glycan array binding signal (z-score),[19],0.405
same,glycan array binding signal (z-score),[20],0.515
same,glycan array binding signal (z-score),[21],3.52
same,glycan array binding signal (z-score),[22],-0.648
same,glycan array binding signal (z-score),[23],2.33
same,glycan array binding signal (z-score),[24],1.52
same,glycan array binding signal (z-score),[25],-0.044
same,glycan array binding signal (z-score),[26],0.729
same,glycan array binding signal (z-score),[27],-1.78
